Assay results from PubChem BioAssay (Tox21).
Inconclusive results are not listed. Active and inactive are the calls of the source. Unless noted, the call rests on the fitted dose curve; in most records, active means well fitted curve in the direction sought with a large enough effect in the repeat runs; inconclusive means weak or mixed curves; inactive means no such curve, though single readings can be large; an effect the other way counts as inactive or inconclusive.

Tests used:
[1] = A CellTox Green Cytotoxicity Assay to monitor cytotoxicity in HepG2 cells - 8 hour (AID 1224890); further: nearly all actives have a fitted effect of over 45% in size
Summary of the method: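 Real-time cytotoxicity: fluorescence of a cell-impermeant cyanine dye binding DNA of dead HepG2 cells, measured repeatedly (0–40 h) during compound exposure at 37 C. Cells seeded 600/well with reagent, dosed after 5 h.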

[2] = qHTS assay to identify small molecule antagonists of the estrogen receptor alpha (ER-alpha) signaling pathway using the BG1 cell line in the presence of 0.1 nM 17-beta-estradiol - cell viability counter screen (AID 1259241); further: nearly all actives have a fitted effect of over 40% in size
Summary of the method: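 Following 5 days in phenol red-free medium with charcoal-stripped serum, VM7Luc4E2 cells received test compounds alongside 0.1 nM 17beta-estradiol (final) at 37C for 22 hr. Live cells were then quantified via protease-substrate fluorescence.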

[3] = qHTS assay to identify small molecule antagonists of the androgen receptor (AR) signaling pathway using the MDA cell line in the presence of 0.5 nM R1881 - cell viability counter screen (AID 1259242); further: nearly all actives have a fitted effect of over 45% in size
Summary of the method: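 Live-cell protease activity was measured by CellTiter-Fluor fluorescence after 30 min. Before that, MDA-kb2 MMTV-luciferase cells had 16 hr at 37C without CO2, exposed to test compounds and 0.5 nM R1881 final.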

[4] = biological target: Estrogen receptor (Homo sapiens) (UniProt P03372); assay: qHTS assay to identify small molecule antagonists of the estrogen receptor alpha (ER-alpha) signaling pathway using the BG1 cell line in the presence of 0.1 nM 17-beta-estradiol (AID 1259244); further: nearly all actives have a fitted effect of over 50% in size
Summary of the method: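 Luciferase luminescence (ONE-Glo, 30 min at room temperature) was read after 22 hr at 37C exposure to compounds plus 17beta-estradiol at 0.1 nM final. Cells were VM7Luc4E2 with endogenous ER-alpha and an ERE-driven luciferase, pre-cultured 5 days in hormone-depleted medium.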

[5] = qHTS assay to identify small molecule HDAC inhibitors (AID 1259364); further: top concentration of the series differs between compounds; nearly all actives have a fitted effect of over 45% in size
Summary of the method: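 Luminescence read after 30 min room-temperature HDAC-Glo incubation measures cellular class I/II HDAC activity. Compounds were applied for 2 hr at 37 C to HCT-116 wild-type cells seeded the day before.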

[6] = qHTS assay to identify small molecule HDAC inhibitors - cell viability counter screen (AID 1259365); further: series mostly up to about 92 µM; nearly all actives have a fitted effect of over 50% in size
Summary of the method: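 HCT-116 wild-type, overnight attachment; 2hr drug exposure, 37C; CellTiter-Glo luminescent ATP readout after 30min RT.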

[7] = qHTS assay to identify small molecule agonists of the sonic hedgehog signaling (Shh) pathway - cell viability counter screen (AID 1259366); further: nearly all actives have a fitted effect of over 50% in size
Summary of the method: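 Compounds in DMSO were pin-transferred onto 3T3 Gli1-Luc cells that had settled 4hr; plates then stood 24hr at 37C and 5% CO2. One hour before the end, CellTiter-Fluor was added and fluorescence recorded.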

[8] = qHTS assay to identify small molecule antagonists of the sonic hedgehog signaling (Shh) pathway - cell viability counter screen (AID 1259367); further: nearly all actives have a fitted effect of over 55% in size
Summary of the method: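 Viability was read by CellTiter-Fluor fluorescence in the same wells, reagent added 23 hr into compound treatment and incubated 1 hr at 37C. The 3T3 Gli1-Luc reporter cells (2,000/well) received conditioned medium after compound and ran 24 hr.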

[9] = qHTS assay to identify small molecule agonists of the sonic hedgehog signaling (Shh) pathway (AID 1259368; calls by dose curve;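 further: NIH/3T3-derived 3T3Gli1-Luc cells carrying a stable Gli1-driven firefly luciferase reporter; series mostly up to about 92 µM; nearly all actives have a fitted effect of over 15% in size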)
Summary of the method: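 Luminescence was read after 30 min at room temperature with luciferase reagent. Before that, 3T3Gli1-Luc cells (NIH/3T3 clone, stable Gli1-Luc reporter; 2,000/well) were exposed to compounds for 24 hr at 37C, 5% CO2, compounds being added 4 hr post-plating.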

[10] = qHTS assay to identify small molecule antagonists of the sonic hedgehog signaling (Shh) pathway (AID 1259369; calls by dose curve; further: nearly all actives have a fitted effect of over 45% in size)
Summary of the method: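 Antagonist mode: compound added to 3T3 Gli1-Luc cells followed by conditioned-medium stimulation, 24 h at 37 C, 5% CO2. Inhibition taken as loss of Gli1-driven luciferase luminescence.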

[11] = qHTS assay to identify small molecule agonists of the androgen receptor (AR) signaling pathway in the presence of an antagonist - cell viability counter screen (AID 1259379);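 further: MDA-kb2 human breast cancer cells carrying an MMTV luciferase reporter; series mostly up to about 92 µM; nearly all actives have a fitted effect of over 25% in size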
Summary of the method: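 Cytotoxicity counter-screen run in the same wells as the nilutamide-challenged (3.0 µM final) AR agonist assay in MDA-kb2 cells. Compounds tested at 15 concentrations for 16 h, 37 °C without CO2; CellTiter-Fluor fluorescence read.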

[12] = qHTS assay to identify small molecule agonists of the estrogen receptor beta (ER-beta) signaling pathway - cell viability counter screen (AID 1259380); further: nearly all actives have a fitted effect of over 30% in size
Summary of the method: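 Cell viability counter screen: CellTiter-Glo luminescence (30 min, room temperature) measured in the same wells as the beta-lactamase readout, after 16 hr compound exposure at 37C of ER-beta-bla HEK293T cells in 2% charcoal-stripped FBS medium.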

[13] = qHTS assay to identify small molecule antagonists of the estrogen receptor beta (ER-beta) signaling pathway - cell viability counter screen (AID 1259382);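 further: HEK293T cells carrying ER-beta-UAS-bla reporter stimulated with estradiol; series mostly up to about 92 µM; nearly all actives have a fitted effect of over 55% in size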
Summary of the method: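 Cytotoxicity was measured in the same wells by CellTiter-Glo luminescence after 30 min at room temperature. Cells were ER-beta-bla HEK293T in charcoal-stripped serum, given compound together with 1 nM E2 and incubated 16 h at 37C.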

[14] = biological target: Estrogen receptor (Homo sapiens) (UniProt P03372); assay: qHTS assay to identify small molecule agonists of the estrogen receptor alpha (ER-alpha) signaling pathway in the presence of an antagonist (AID 1259383; calls by dose curve; further: top concentration of the series differs between compounds; nearly all actives have a fitted effect of over 15% in size)
Summary of the method: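 Agonist-mode confirmation run in the presence of 10.0nM (final) ICI-182,780 antagonist. The reporter was ERE-driven luciferase in VM7Luc4E2 cells, grown in charcoal-stripped serum. Cells were exposed to 15-concentration compound series for 22hr, then ONE-Glo luminescence was read.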

[15] = qHTS assay to identify small molecule agonists or antagonists of the thyroid stimulating hormone receptor (TSHR) signaling pathway - wild type cell line counter screen (AID 1259384; calls by dose curve)
Summary of the method: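 Counter screen in untransfected Hek293: compounds (15-point titration, triplicate) plus phosphodiesterase inhibitor Ro20-1724 added after 18 h plating; 30 min RT. Intracellular cAMP via competitive d2/cryptate immunoassay, 1 h incubation.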

[16] = biological target: Estrogen receptor beta (Homo sapiens) (UniProt Q92731); assay: qHTS assay to identify small molecule agonists of the estrogen receptor beta (ER-beta) signaling pathway (AID 1259377; active means well fitted activation curve with a large enough effect in the signal ratio in the repeat runs, not every such curve was filed as active; the % refers to the signal ratio)
Summary of the method: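 qHTS in ER-beta-UAS-bla HEK293T cells: 6 hr settling, then 16 hr compound at 37C, then LiveBLAzer substrate 2 h at RT before fluorescence reading.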

[17] = biological target: Estrogen receptor beta (Homo sapiens) (UniProt Q92731); assay: qHTS assay to identify small molecule antagonists of the estrogen receptor beta (ER-beta) signaling pathway (AID 1259378; active means well fitted inhibition curve with a large enough effect in the signal ratio in the repeat runs, not every such curve was filed as active; the % refers to the signal ratio)
Summary of the method: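 Antagonist mode: compounds added to beta-lactamase reporter HEK293T ER-beta-UAS cells stimulated with E2 (1nM final), 16 hr at 37C. LiveBLAzer B/G FRET substrate, 2 hours room temperature, fluorescence read-out.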

[18] = biological target: Androgen receptor (Homo sapiens) (UniProt P10275); assay: qHTS assay to identify small molecule agonists of the androgen receptor (AR) signaling pathway in the presence of an antagonist (AID 1259381; calls by dose curve; further: nearly all actives have a fitted effect of over 15% in size)
Summary of the method: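 Agonist-mode confirmation run against 3.0 uM final nilutamide: compounds titrated at 15 concentrations onto MDA-kb2 MMTV-luciferase reporter cells. Luminescence measured with ONE-Glo following 16 hr incubation, 37C, 0% CO2.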

[19] = qHTS assay to identify small molecule phospholipidosis (PLD) inducers (AID 1259344; active means well fitted curve in the direction sought with a large enough effect; an effect the other way counts as inactive or inconclusive)
Summary of the method: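 Phospholipid accumulation was scored by imaging: fixed, Hoechst-counterstained HepG2 cells stained with LipidTOX Red after 24 h compound exposure at 37 C. Read-outs were pit count and pit intensity per well or per cell, with amiodarone and DMSO controls.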

Measured: Potency

Chain of Estrogen receptor (Homo sapiens) (P03372 whole entry, looked up): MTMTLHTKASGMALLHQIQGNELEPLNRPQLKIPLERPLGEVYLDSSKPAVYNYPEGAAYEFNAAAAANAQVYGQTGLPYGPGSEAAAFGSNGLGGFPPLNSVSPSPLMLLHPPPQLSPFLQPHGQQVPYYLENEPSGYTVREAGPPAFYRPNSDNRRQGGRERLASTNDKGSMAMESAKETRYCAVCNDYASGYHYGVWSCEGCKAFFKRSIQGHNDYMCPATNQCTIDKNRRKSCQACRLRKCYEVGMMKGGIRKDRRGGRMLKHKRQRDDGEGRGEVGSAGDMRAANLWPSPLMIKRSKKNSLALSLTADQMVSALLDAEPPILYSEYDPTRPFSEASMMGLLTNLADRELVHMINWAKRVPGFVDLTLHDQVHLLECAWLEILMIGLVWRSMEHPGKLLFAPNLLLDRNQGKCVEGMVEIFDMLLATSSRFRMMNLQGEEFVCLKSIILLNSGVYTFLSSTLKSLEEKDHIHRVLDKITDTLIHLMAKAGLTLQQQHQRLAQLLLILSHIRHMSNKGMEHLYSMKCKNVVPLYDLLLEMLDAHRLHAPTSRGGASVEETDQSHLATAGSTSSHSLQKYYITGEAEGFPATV
Chain of Estrogen receptor beta (Homo sapiens) (Q92731 whole entry, looked up): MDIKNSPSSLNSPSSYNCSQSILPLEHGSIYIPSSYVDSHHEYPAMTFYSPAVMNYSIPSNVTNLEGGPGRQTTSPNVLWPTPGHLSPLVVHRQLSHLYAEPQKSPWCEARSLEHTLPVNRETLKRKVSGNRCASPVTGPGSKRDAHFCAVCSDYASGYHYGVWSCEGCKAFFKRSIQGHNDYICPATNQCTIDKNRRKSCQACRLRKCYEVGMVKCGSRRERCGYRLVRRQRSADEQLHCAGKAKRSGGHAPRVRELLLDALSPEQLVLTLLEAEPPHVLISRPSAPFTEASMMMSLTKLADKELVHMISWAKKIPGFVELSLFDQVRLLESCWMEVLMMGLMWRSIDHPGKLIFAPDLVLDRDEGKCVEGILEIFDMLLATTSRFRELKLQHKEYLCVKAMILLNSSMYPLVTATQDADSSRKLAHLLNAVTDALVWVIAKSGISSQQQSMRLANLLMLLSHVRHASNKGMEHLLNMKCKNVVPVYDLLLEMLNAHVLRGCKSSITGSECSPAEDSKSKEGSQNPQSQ
Chain of Androgen receptor (Homo sapiens) (P10275 whole entry, looked up): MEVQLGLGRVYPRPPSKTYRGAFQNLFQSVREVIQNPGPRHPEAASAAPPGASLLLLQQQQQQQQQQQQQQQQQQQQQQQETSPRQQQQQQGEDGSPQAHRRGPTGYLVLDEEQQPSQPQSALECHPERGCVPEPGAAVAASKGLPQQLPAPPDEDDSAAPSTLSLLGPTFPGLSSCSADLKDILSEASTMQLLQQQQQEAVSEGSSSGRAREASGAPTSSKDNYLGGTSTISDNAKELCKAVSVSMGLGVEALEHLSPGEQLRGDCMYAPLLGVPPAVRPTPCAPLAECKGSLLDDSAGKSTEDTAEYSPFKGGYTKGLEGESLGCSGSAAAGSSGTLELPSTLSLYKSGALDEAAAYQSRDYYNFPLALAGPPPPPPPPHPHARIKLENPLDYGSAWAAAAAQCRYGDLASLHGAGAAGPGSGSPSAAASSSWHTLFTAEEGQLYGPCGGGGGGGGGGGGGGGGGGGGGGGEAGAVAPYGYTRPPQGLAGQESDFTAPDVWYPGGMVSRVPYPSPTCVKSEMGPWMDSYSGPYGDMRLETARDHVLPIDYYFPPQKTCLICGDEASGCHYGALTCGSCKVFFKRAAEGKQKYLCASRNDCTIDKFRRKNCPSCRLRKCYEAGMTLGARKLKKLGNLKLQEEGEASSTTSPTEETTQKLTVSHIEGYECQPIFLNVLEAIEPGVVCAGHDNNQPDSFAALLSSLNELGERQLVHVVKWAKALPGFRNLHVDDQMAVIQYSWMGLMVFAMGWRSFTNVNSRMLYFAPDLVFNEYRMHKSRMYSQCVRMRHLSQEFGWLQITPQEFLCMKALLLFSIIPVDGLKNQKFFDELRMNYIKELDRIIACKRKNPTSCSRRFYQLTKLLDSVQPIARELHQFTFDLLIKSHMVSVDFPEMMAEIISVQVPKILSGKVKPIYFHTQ

c1ccc2cnncc2c1
not listed: [16] | [17] | [18] | [19]
inactive: all other assays above

CC/C=C\CCCCO
not listed: [15] | [16] | [17] | [18] | [19]
inactive: all other assays above

CC(C)CCOC(=O)CC(C)C
not listed: [15] | [16] | [17] | [18] | [19]
inactive: all other assays above

CNC(=O)c1c(I)c(NC(=O)CCCCC(=O)Nc2c(I)c(C(=O)O)c(I)c(C(=O)NC)c2I)c(I)c(C(=O)O)c1I
not listed: [15] | [17] | [18] | [19]
inactive: all other assays above

CCCCCCCCCCCl
not listed: [15] | [16] | [17] | [18] | [19]
inactive: all other assays above

CO[Si](CCCNCCC[Si](OC)(OC)OC)(OC)OC
not listed: [16] | [17] | [18] | [19]
inactive: all other assays above

CCC(=O)Nc1cccc(N)c1
not listed: [10] | [18] | [19]
inactive: all other assays above

CCCCCCCCCCCCCCCCCC(=O)OCCCCCCCCCCCCCC(C)C
not listed: [16] | [17] | [18] | [19]
inactive: all other assays above

N#CCc1ccccc1[N+](=O)[O-]
not listed: [4] | [14] | [18] | [19]
inactive: all other assays above

COc1ccc2cc(C=O)ccc2c1
not listed: [6] | [16] | [19]
inactive: all other assays above

CC(C)c1cccc(O)c1
not listed: [6] | [18] | [19]
inactive: all other assays above

Cc1ccccc1Br
not listed: [4] | [14] | [18] | [19]
inactive: all other assays above

COC(=O)c1ccc(C(=O)OC)c(C(=O)OC)c1
not listed: [4] | [17] | [18] | [19]
inactive: all other assays above

COc1cc(C(=O)N2CCOCC2)cc(OC)c1OC
not listed: [4] | [14] | [15] | [16] | [18]
inactive: all other assays above

O=C(O)C1CCC1
not listed: [6] | [18] | [19]
inactive: all other assays above
